Compound activity from PubChem BioAssay.
Many of the other results were omitted from the sample, so hits are more common in it than they were.
Pf Dd2 inh = inhibitors of Plasmodium falciparum Dd2 growth. P. falciparum Dd2 growth, SYBR Green, 72 h. Potency, µM (doses to about 28.9 µM), without a hit: at the highest dose activity, negative = inhibition, usual class: inhibitors. 4.3% of 120,000 active. AID 1347417; active = well fitted inhibition curve with a large enough effect;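 note: plate controls were DMSO vehicle for no effect and reference drug for full effect; nearly all actives have a fitted effect of over 65% in size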
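Readout: SYBR Green fluorescence, 485 nm excitation, 535 nm emission, after ~16 h lysis at 37C. Before that, Dd2-infected red cells (2.5% hematocrit) grew 72 h with compound, 29 uM top final concentration.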
The depositor's hits bear a star; i = inactive; [ ] = remark or other dose. Potency is the fitted concentration of half-maximal effect.

SMILES	Pf Dd2 inh
CNC(=O)c1cnn2c1CN([S+](=O)([O-])c1cccc(OC)c1)CC2	-2%
Cc1cccc2c(C3CCN(C(=O)c4c(Cl)cc(Cl)cc4Cl)CC3)c[nH]c12	-17%
CCCN(CC1CCOC1)C(=O)Nc1cccc(SC)c1 (configuration not stated)	38%[5.79 µM]
O=C1CCN(S(=O)(=O)c2ccccc2)CCCNCCN1	1%
CCNC(=O)NC[C@H]1C[C@@H]2CCN1C[C@@H]2c1cc(-c2ccc(OC)c(OC)c2)nc(C)n1	-20%
Cc1ccc(Nc2c(-c3cccnc3)nc3ccc(Br)cn23)cc1	i
COC(=O)c1ccc2nc(C[C@@H]3C[C@@H](C(C)C)[C@H](CNC(=O)c4ccccc4)C=C3C)[nH]c2c1	8.9µM*
Cc1cc(C)cc(NC(=O)N2CCCC(Cn3cnc4cccnc43)C2)c1 (configuration not stated)	-11%
CCOC(=O)C1=CN(CC(=O)Nc2ccc(F)cc2C)S(=O)(=O)N=C1C	26%
COc1cccc(N2CC(C(=O)NC(C)C)NC2=O)c1 (configuration not stated)	29%[44.1 µM]
CC(=O)N1CCCN(CC[C@H]2CN(S(=O)(=O)c3ccccc3)CC[C@H]2CC(=O)O)CC1	-8%
CC1=C[C@@H](CNC(=O)c2cccnc2)[C@H](C(C)C)C[C@H]1Cc1nc2ccc(F)cc2[nH]1	i
O=C([C@H]1C[C@H](Oc2ccccc2)CN1C(=O)C1CCCC1)N1CCOCC1	i
CN(C)c1ccc(CN2CCCC3(CC(c4cccc(C(F)(F)F)c4)=NO3)C2)cc1 (configuration not stated)	7%
COc1ccc(CN2CCc3nc(C(=O)NCCOc4ccccc4)oc3CC2)cn1	i
CCCCNC(=O)CC(c1cccc2c1OCO2)c1c[nH]c2c(CC)cccc12 (configuration not stated)	10µM*
COc1ccc(CC(=O)N2CCC(Cc3nc(-c4ccccc4)no3)CC2)cc1	-18%
CCC(CC)c1cc([C@H]2CN3CC[C@H]2C[C@@H]3CNC2CCN(C)CC2)nc(-c2ccncc2)n1	1.4µM*
CCO[C@H]1C[C@@H](O)C12CCN(C(=O)c1cc(S(N)(=O)=O)ccc1F)CC2	12%
O=C1COc2cc(C(=O)NC3CC(c4nnc(CO)n4C4CC4)C3)ccc2N1 (configuration not stated)	6.3µM*
Cc1ccc(NC(=O)Nc2ccc(C)n(CC(=O)Nc3ccccc3)c2=O)cc1	-16%
COc1ccc([C@@H]2CN(C(=O)c3sccc3C)[C@@H]3C4CCN(CC4)[C@@H]32)cc1	10µM*
COc1ccc(-c2nc3c(c(=O)[nH]2)CCN(C(=O)NCC2CCCO2)C3)cc1 (configuration not stated)	i
COc1ccc(N2CC(C(=O)NCC3CC3)NC2=O)cc1 (configuration not stated)	-13%[44.1 µM]
O=C1c2c(nc(CNc3ccccc3Cl)n2Cc2ccccc2)NCCN1CC1CC1	i
SMILES	Pf Dd2 inh
Fc1ccc(C2Cn3nnc(-c4nc(-c5ccccn5)no4)c3CO2)cc1 (configuration not stated)	i
Cc1ccsc1CN1CCOc2cc([S+](=O)([O-])Nc3cccnc3)ccc2C1	-15%[44.1 µM]
CC(C(=O)NCc1ccco1)C1CCOCC1 (configuration not stated)	9%
CC(C)C(=O)N1Cc2ccccc2CC2(CCCN2C)C1 (configuration not stated)	10µM*
Cc1nnc(NC(=O)CC[C@H]2NC(=O)c3ccccc3NC2=O)s1	-9%
O=C(CCCc1ccccc1)N1CCC(C2CCNC2)CC1 (configuration not stated)	-13%
O=C(CCc1ccccc1)NCCC1CCN(C(=O)Nc2ccccc2)CC1	i
Cc1ccc(-c2nc(CN3C(=O)CN=C(c4ccccc4Cl)c4cc(Cl)ccc43)c(C)o2)cc1	11µM*
Cc1nc(-c2ccccc2)cc([C@H]2CN3CC[C@H]2C[C@@H]3CNC(=O)c2ccco2)n1	i
COCCn1cc(CN(C)CC(=O)N2CCCCCC2)ccc1=O	-19%
CN(C1CCOCC1)C1CCN(C(=O)c2ccncc2)CC1	-9%
O=C1CNc2ccc(C(=O)N3C[C@H](CO)C[C@H](CN4CCCC4)C3)cc2N1	-9%
COc1ccc(-c2cc(N3CCCN(C(=O)c4ccccn4)CC3)n[nH]2)cc1	i
Cc1cc(C(=O)N2CC(F)(F)C[C@H]2c2nnc(C)o2)c(C)o1	31%
FC(F)(F)c1ccc(CN2CC[C@H](c3nc4cc(Cl)ccc4o3)C2)cc1	i
O=S(=O)(c1ccccc1)N1CC(F)(F)C[C@H]1c1nc(C2CC2)no1	-28%
COc1ccc(CC(=O)N2Cc3ccccc3CC23CCCN(C(=O)CCCN)C3)cc1 (configuration not stated)	14%
COc1ccc(CNC(=O)N2CCC3(CC2)CC(OC)CCO3)cc1 (configuration not stated)	23%
Cc1ccc(Cl)cc1N1CCN(c2ncnc3onc(-c4ccc(F)cc4)c23)CC1	-12%
CCNC(=O)C1CCN(c2nnc(C)c3c(C)n(-c4ccc(OC)cc4)nc23)CC1	8.9µM*
O=C(NCCN1CCCC1)C1CCN(C(=O)N2CC3CC(C2)[C@H]2CCCC(=O)N2C3)CC1 (some centres not stated)	i
O=C1NCCCCCN(S(=O)(=O)c2cccs2)[C@H]2CCCC[C@@H]12	-10%
CCNC(=O)N1CCCCCC1CN1CCC(C)CC1 (configuration not stated)	i
Cc1ccncc1C(=O)N[C@@H]1CN(Cc2ccccc2)C[C@H]1CN(C)C	-11%
CCOC(=O)c1cnc2ccc(C)cc2c1NCCc1ccc(OC)c(OC)c1	8.9µM*
SMILES	Pf Dd2 inh
Cc1ncccc1C(=O)N1CCC(N2CC3CC(C2)[C@H]2CCCC(=O)N2C3)CC1 (some centres not stated)	-4%
Cc1cccc(CCN2CCC3(CC2)C(C(=O)O)CC(=O)N3C)n1 (configuration not stated)	-19%
Cn1nc(-c2cccs2)cc1[C@H]1CN2CC[C@H]1C[C@@H]2CN	i
COc1ccc(CN2CCc3nc(C(=O)Nc4ccc(Cl)cc4)oc3CC2)cn1	2.5µM*
Cn1nccc1CN1CCC2(CC1)Cc1ccccc1NC2=O	-24%[44.1 µM]
CC(=O)Nc1ccccc1-c1nc2ccccc2n(CC(=O)Nc2cccc(C(F)(F)F)c2)c1=O	25%
CCc1ccc(-n2nc(C)c3c(C)cc(=O)n(CC(=O)N(CC)Cc4ccccc4)c32)cc1	8.9µM*
CCOc1ccc2c(C)c(C(=O)N3CC[C@](C)(O)[C@H](C)C3)oc2c1OCC	-17%
COc1cc2c(cc1OCc1ccccc1)NC(=O)C21CCN(C(C)=O)CC1	i
CN(C)C(=O)c1ccnc(-c2nnc3ccc(N(C)Cc4ccccc4)nn23)c1	i
COc1ccc(CN2CC3(C2)C(=O)N(Cc2ccc(C)o2)C(=O)[C@@H]2C[C@@H](O)CN23)cc1	-8%[44.1 µM]
NC(=O)c1ccc(-c2cccc3c2CCNC3)s1	-5%
CCCN1CCC2(CCN(C(=O)c3ccc(C)cc3)CC2)Oc2ccccc21	-2%
Cc1ccccc1-n1nc(C)c([C@H]2C=C[C@@H](OC(=O)N[C@H](C)c3ccccc3)C2)c1C	-8%[44.1 µM]
CC(=O)Nc1ccc(C2(C(=O)N3CCCCCC3)CCC2)cc1	-21%
Cc1cc(Nc2ccc(F)cc2)nc(-n2nc(C)cc2C)n1	11µM*
